Results from PubChem BioAssay (NCATS).
Results filed as inconclusive are left out. Unmarked numbers belong to inactive results. The source made the active and inactive calls. The call rests on the fitted dose curve; tested in HEK293 reporter line. Square brackets hold non-standard residues; d marks the D form. Peptide text beside a SMILES is read from it. * marks the point of attachment. Nva = CCC[C@H](N)C(=O)O; Cbz = O=C(OCc1ccccc1)*

Assay: qHTS for Inhibitors of the Functional Ribonucleoprotein Complex (vRNP) of Lassa (LASV) Arenavirus: Viability assay - alamar blue signal for LASV Primary Screen (AID 1347083)
Conditions: cell viability, alamar blue fluorescence (LASV minigenome counter-screen); series mostly up to 57.5 µM; activity change, negative = reduced viability: at the top concentration
Further: nearly all actives have a fitted effect of over 80% in size.
On the % scale 0 is the no-effect control and ±100 the full control effect; potency means the concentration at half of the fitted maximal effect.

For COc1cc(C[C@@H](CO)[C@H](CO)Cc2ccc(O)c(OC)c2)ccc1O, the Potency was 1.72 µM (active).
For CCC[C@@H](C=O)NC(=O)[C@H](CC(C)C)NC(=O)[C@H](CC(C)C)NC(=O)OCc1ccccc1 (Cbz-Leu-Leu-[Nva]-aldehyde), the Potency was 5.44 µM (active).
For O=Nc1c(-c2c(O)[nH]c3cc(Br)ccc23)[nH]c2ccccc12, the Potency was 15.8 µM (active).
For COc1cc(NC(=O)c2ccc(-c3ccc(Cl)cc3)o2)cc(OC)c1, the Potency was 15.3 µM (active).
With COc1ccc(-c2oc3c(CC=C(C)C)c(O)cc(O)c3c(=O)c2O)cc1 the Potency was 38.5 µM (active).
In the case of CCS(=O)(=O)Nc1ccc2[nH]c(O)c(C(=Nc3ccc(CN4CCCCC4)cc3)c3ccccc3)c2c1, the Potency is reported as 2.17 µM (active).
In the case of COCCCCC(=NOCCN)c1ccc(C(F)(F)F)cc1, the Potency is reported as 1.93 µM (active).
For CCCCOc1c(C(=O)c2c(F)cc(C)cc2F)cnc2n[nH]cc12, the Potency was 2.17 µM (active).
For COc1cccc2c1C(=O)c1c(O)c3c(c(O)c1C2=O)C[C@@](O)(C(=O)CO)C[C@@H]3O[C@H]1C[C@H](N)[C@H](OC2CCCCO2)[C@H](C)O1 (stereo not given in full), the Potency was 6.11 µM (active).
With CC[C@@]1(O)C[C@H](O[C@H]2C[C@H](N(C)C)[C@H](O[C@H]3C[C@H](O)[C@H](O[C@H]4CCC(=O)[C@H](C)O4)[C@H](C)O3)[C@H](C)O2)c2c(cc3c(c2O)C(=O)c2c(O)cccc2C3=O)[C@@H]1C(=O)OC the Potency was 0.344 µM (active).

Going from Cc1cc(NC(=O)Nc2ccc3c(ccn3C)c2)sn1 to N#Cc1cc(NC(=O)Nc2nnc(-c3ccncc3)s2)ccc1-c1cn[nH]c1, the “activity change, negative = reduced viability” value falls from -17.4% to -33.1%.

First: CC1=C(C(=O)Nc2cc3cn[nH]c3cc2F)C(c2ccc(Cl)cc2F)N=C(c2ccnc(Cl)c2)N1 (stereo not given)
Second: Cc1c(CCOc2ccc(C(=O)O)cc2)c2cc(Cl)ccc2n1C(c1ccccc1)c1ccccc1
The “activity change, negative = reduced viability” value of the first is higher: -7.89% for the first, -9.04% for the second.

Going from CC(C)n1cnc2c(NCCCCCCNC(=O)OC(C)(C)C)nc(NCCO)nc21 to CCN(CC)CCCCCCCCOC(=O)c1cc(OC)c(OC)c(OC)c1, the “activity change, negative = reduced viability” value falls from -13.4% to -22.6%.

First: NC(=O)c1noc([C@H](CCCC2CCCCC2)CC(=O)NO)n1
Second: Nc1ncnc2c1ncn2C1CCCC1
The “activity change, negative = reduced viability” value of the first is lower: -21.2% for the first, 7.81% for the second.

First: CN(C)CCCc1cc(C(=O)Nc2ccc(-c3ccncc3)cc2)ccc1O
Second: CN(C)CCCC1(c2ccc(F)cc2)OCc2cc(C#N)ccc21 (stereo not given)
The “activity change, negative = reduced viability” value of the first is higher: 10% for the first, -3.36% for the second.

Going from COc1ccc(CCN(C)CCc2ccc(OC)c(OC)c2)cc1OC to COC(=O)[C@H]1[C@H]2C[C@@H]3c4[nH]c5ccccc5c4CCN3C[C@H]2C[C@@H](OC(=O)c2cc(OC)c(OC)c(OC)c2)[C@@H]1OC, the “activity change, negative = reduced viability” value falls from 2.57% to 0.39%.

Compared with CN1CCC2(CCN3CCc4c(oc5ccccc45)C3C2)N(C)C1=O (stereo not given), COc1c2ccoc2cc2oc(=O)ccc12 is higher in “activity change, negative = reduced viability” value: -5.91% for the first, 1.56% for the second.

First: N#C/C(=C\c1ccc(O)c(O)c1)C(=O)NCCc1ccccc1
Second: Clc1nccc2c1ccc1ccccc12
The “activity change, negative = reduced viability” value of the first is higher: -4.56% for the first, -17.6% for the second.

First: c1ccc(C(NCCNC(c2ccccc2)c2ccccc2)c2ccccc2)cc1
Second: CS(=O)(=O)c1ccc(C2=C(c3ccccc3)C(=O)OC2)cc1
The “activity change, negative = reduced viability” value of the first is lower: -4.1% for the first, -0.105% for the second.

Compared with Brc1ccc([C@H]2CN3CCSC3=N2)cc1, C=CCNc1ncnc2ccc(Br)cc12 is lower in “activity change, negative = reduced viability” value: 16.5% for the first, -0.674% for the second.

Compared with COc1ccc2ccc(=O)oc2c1CC=C(C)C, CC(C)Cc1ccc([C@H](C)C(=O)O)cc1 is lower in “activity change, negative = reduced viability” value: 5.45% for the first, 5.26% for the second.

First: Nc1nc(OCc2ccccc2)c2[nH]cnc2n1
Second: CCOC(=O)C1=C(C)NC2=C(C(=O)CC(C)(C)C2)C1c1ccc(-c2ccccc2)cc1 (stereo not given)
The “activity change, negative = reduced viability” value of the first is lower: -14.9% for the first, 26.8% for the second.

First: NC[C@H]1O[C@H](O[C@@H]2[C@@H](O)[C@@H](O[C@H]3O[C@H](CO)[C@@H](O)[C@H](N)[C@@H]3O)[C@H](N)C[C@@H]2N)[C@H](O)[C@@H](O)[C@H]1O
Second: CN(N=O)C(=O)N[C@H]1C(O)OC(CO)[C@@H](O)[C@H]1O (stereo not given in full)
The “activity change, negative = reduced viability” value of the first is higher: -16.1% for the first, -18.2% for the second.

Going from CC=C1C2C=C(C)CC1(N)c1ccc(=O)[nH]c1C2 (stereo not given) to C=C[C@H]1CN2CC[C@@H]1C[C@@H]2[C@@H](O)c1ccnc2ccc(OC)cc12, the “activity change, negative = reduced viability” value falls from 0.938% to -34.3%.

For NC[C@@H]1O[C@H](C23CC4CC(CC(C4)C2)C3)Cc2c1ccc(O)c2O, the “activity change, negative = reduced viability” value was -19.7%.

For O=c1c2ccccc2oc2ccccc12, the “activity change, negative = reduced viability” value was -7.46% [at 115 µM].

Assay: qHTS for Inhibitors of the Functional Ribonucleoprotein Complex (vRNP) of Lymphocytic Choriomeningitis Arenaviruses (LCMV): Viability assay - alamar blue signal for LCMV Primary Screen (AID 1347085)
Conditions: alamar blue viability counter-screen, LCMV vRNP screen cells; series mostly up to 57.5 µM; activity change, negative = lower viability: at the top concentration

In the case of COc1cc(C[C@@H](CO)[C@H](CO)Cc2ccc(O)c(OC)c2)ccc1O, the Potency is reported as 2.73 µM (active).
With CCC[C@@H](C=O)NC(=O)[C@H](CC(C)C)NC(=O)[C@H](CC(C)C)NC(=O)OCc1ccccc1 (Cbz-Leu-Leu-[Nva]-aldehyde) the Potency was 12.2 µM (active).
In the case of N#Cc1cc(NC(=O)Nc2nnc(-c3ccncc3)s2)ccc1-c1cn[nH]c1, the Potency is reported as 6.85 µM (active).
For COc1cc(NC(=O)c2ccc(-c3ccc(Cl)cc3)o2)cc(OC)c1, the Potency was 21.7 µM (active).
In the case of COc1ccc(-c2oc3c(CC=C(C)C)c(O)cc(O)c3c(=O)c2O)cc1, the Potency is reported as 3.43 µM (active).
With CCS(=O)(=O)Nc1ccc2[nH]c(O)c(C(=Nc3ccc(CN4CCCCC4)cc3)c3ccccc3)c2c1 the Potency was 0.968 µM (active).
For COCCCCC(=NOCCN)c1ccc(C(F)(F)F)cc1, the Potency was 38.5 µM (active).
With CCCCOc1c(C(=O)c2c(F)cc(C)cc2F)cnc2n[nH]cc12 the Potency was 7.69 µM (active).
In the case of Nc1nc(OCc2ccccc2)c2[nH]cnc2n1, the Potency is reported as 17.2 µM (active).
For COc1cccc2c1C(=O)c1c(O)c3c(c(O)c1C2=O)C[C@@](O)(C(=O)CO)C[C@@H]3O[C@H]1C[C@H](N)[C@H](OC2CCCCO2)[C@H](C)O1 (stereo not given in full), the Potency was 6.85 µM (active).
With CC[C@@]1(O)C[C@H](O[C@H]2C[C@H](N(C)C)[C@H](O[C@H]3C[C@H](O)[C@H](O[C@H]4CCC(=O)[C@H](C)O4)[C@H](C)O3)[C@H](C)O2)c2c(cc3c(c2O)C(=O)c2c(O)cccc2C3=O)[C@@H]1C(=O)OC the Potency was 0.344 µM (active).
For CS(=O)(=O)c1ccc(C2=C(c3ccccc3)C(=O)OC2)cc1, the Potency was 27.3 µM (active).

First: Cc1cc(NC(=O)Nc2ccc3c(ccn3C)c2)sn1
Second: CN(C)CCCc1cc(C(=O)Nc2ccc(-c3ccncc3)cc2)ccc1O
The “activity change, negative = lower viability” value of the first is higher: 2.21% for the first, -64% for the second.

Compared with CC1=C(C(=O)Nc2cc3cn[nH]c3cc2F)C(c2ccc(Cl)cc2F)N=C(c2ccnc(Cl)c2)N1 (stereo not given), Cc1c(CCOc2ccc(C(=O)O)cc2)c2cc(Cl)ccc2n1C(c1ccccc1)c1ccccc1 is higher in “activity change, negative = lower viability” value: -14.2% for the first, -1.54% for the second.

Going from CC(C)n1cnc2c(NCCCCCCNC(=O)OC(C)(C)C)nc(NCCO)nc21 to CCN(CC)CCCCCCCCOC(=O)c1cc(OC)c(OC)c(OC)c1, the “activity change, negative = lower viability” value falls from 6.11% to -4.06%.

Going from O=Nc1c(-c2c(O)[nH]c3cc(Br)ccc23)[nH]c2ccccc12 to Clc1nccc2c1ccc1ccccc12, the “activity change, negative = lower viability” value falls from 2.39% to -16.5%.

Compared with NC(=O)c1noc([C@H](CCCC2CCCCC2)CC(=O)NO)n1, Nc1ncnc2c1ncn2C1CCCC1 is higher in “activity change, negative = lower viability” value: -16.9% for the first, -5.02% for the second.

First: COc1ccc(CCN(C)CCc2ccc(OC)c(OC)c2)cc1OC
Second: COC(=O)[C@H]1[C@H]2C[C@@H]3c4[nH]c5ccccc5c4CCN3C[C@H]2C[C@@H](OC(=O)c2cc(OC)c(OC)c(OC)c2)[C@@H]1OC
The “activity change, negative = lower viability” value of the first is higher: -2.49% for the first, -5.72% for the second.

Going from CN1CCC2(CCN3CCc4c(oc5ccccc45)C3C2)N(C)C1=O (stereo not given) to COc1c2ccoc2cc2oc(=O)ccc12, the “activity change, negative = lower viability” value falls from 2.47% to 1.61%.

First: N#C/C(=C\c1ccc(O)c(O)c1)C(=O)NCCc1ccccc1
Second: CCOC(=O)C1=C(C)NC2=C(C(=O)CC(C)(C)C2)C1c1ccc(-c2ccccc2)cc1 (stereo not given)
The “activity change, negative = lower viability” value of the first is lower: -14.1% for the first, 24.2% for the second.

First: c1ccc(C(NCCNC(c2ccccc2)c2ccccc2)c2ccccc2)cc1
Second: CN(C)CCCC1(c2ccc(F)cc2)OCc2cc(C#N)ccc21 (stereo not given)
The “activity change, negative = lower viability” value of the first is lower: -28.6% for the first, -1.43% for the second.

Compared with Brc1ccc([C@H]2CN3CCSC3=N2)cc1, C=CCNc1ncnc2ccc(Br)cc12 is higher in “activity change, negative = lower viability” value: 5.14% for the first, 6.77% for the second.

Compared with COc1ccc2ccc(=O)oc2c1CC=C(C)C, CC(C)Cc1ccc([C@H](C)C(=O)O)cc1 is lower in “activity change, negative = lower viability” value: 7.82% for the first, 3.34% for the second.

Going from NC[C@H]1O[C@H](O[C@@H]2[C@@H](O)[C@@H](O[C@H]3O[C@H](CO)[C@@H](O)[C@H](N)[C@@H]3O)[C@H](N)C[C@@H]2N)[C@H](O)[C@@H](O)[C@H]1O to CN(N=O)C(=O)N[C@H]1C(O)OC(CO)[C@@H](O)[C@H]1O (stereo not given in full), the “activity change, negative = lower viability” value rises from -28.8% to 3.88%.

Compared with CC=C1C2C=C(C)CC1(N)c1ccc(=O)[nH]c1C2 (stereo not given), C=C[C@H]1CN2CC[C@@H]1C[C@@H]2[C@@H](O)c1ccnc2ccc(OC)cc12 is lower in “activity change, negative = lower viability” value: 3.56% for the first, -16.6% for the second.

For NC[C@@H]1O[C@H](C23CC4CC(CC(C4)C2)C3)Cc2c1ccc(O)c2O, the “activity change, negative = lower viability” value was -22.5%.

For O=c1c2ccccc2oc2ccccc12, the “activity change, negative = lower viability” value was -9.82% [at 115 µM].
